Measurements taken from the supplement of paper PMC3334620.
In all, about 33,000 sequences were measured (“E-score (-0.5 to 0.5)”: median about -0.016, highest 2% from about 0.32 on). This is one part of a sample in which the highest values are shown more often than they occur.

target: T1, Stp1 (UniProt B3LFK1); experiment: PBM E-score (8-mer binding enrichment) (E-score (-0.5 to 0.5)); higher = stronger / more preferred TF binding; conditions: protein concentration: 200 nM; construct: GST-full length
T1 sequence: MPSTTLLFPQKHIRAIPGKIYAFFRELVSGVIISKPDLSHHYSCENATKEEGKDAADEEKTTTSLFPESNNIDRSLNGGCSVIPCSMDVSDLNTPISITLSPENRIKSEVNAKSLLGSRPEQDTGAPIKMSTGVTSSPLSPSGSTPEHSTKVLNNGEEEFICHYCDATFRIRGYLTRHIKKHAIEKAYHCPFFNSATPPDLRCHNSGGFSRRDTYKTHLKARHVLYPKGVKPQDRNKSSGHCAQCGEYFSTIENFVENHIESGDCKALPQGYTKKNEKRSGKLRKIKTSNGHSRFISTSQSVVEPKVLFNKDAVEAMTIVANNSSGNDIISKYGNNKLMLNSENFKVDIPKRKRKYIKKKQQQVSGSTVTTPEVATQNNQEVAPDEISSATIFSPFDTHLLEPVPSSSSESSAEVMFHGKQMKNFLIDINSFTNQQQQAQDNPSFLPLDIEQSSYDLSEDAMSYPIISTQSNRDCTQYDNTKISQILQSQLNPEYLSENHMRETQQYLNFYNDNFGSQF
In short: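 Masliner-normalised scans of fluorescent anti-GST signal were the basis for scoring. That signal came from GST-tagged yeast transcription factors applied at about 100-200 nM to double-stranded universal all-10-mer Agilent arrays on fresh or once-stripped slides. Each ungapped eight-base word, pooled with its reverse complement, received an E-score from the Universal PBM Analysis Suite.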

Sequence	PBM E-score
CATATCTC	-0.0779
CAACGGTA	-0.266
CGTGCCAC	0.232
AGGCACCA	0.366
CGCCGTTC	0.464
CCTCCATA	0.0205
AACCGTAC	-0.0138
GTCACAAA	-0.0375
GCGGCGCA	0.463
CTCTGGGC	-0.215
TATGCATA	0.00403
CGGTGCAG	-0.0834
ATATGGGC	-0.0537
GCTCAACA	0.00726
CATTCTCG	0.128
CAGCGCGC	-0.00184
AGCGGCCG	0.285
AGAGTACA	0.04
AGGCATAG	0.15
AGAGGCAA	0.0357
CGAAGTGA	0.00778
ACGGCTAC	0.407
AGTACGGC	0.436
AGATCCTG	-0.32
CTTGATCC	0.0811

Sequence	PBM E-score
AGACGCCG	0.405
CGCGCGGC	0.483
AGAAAGCA	0.158
GACCAACC	-0.152
ATTGATTA	0.338
GGCGCCGA	0.421
GTGGCACA	0.125
CGCGGGCA	0.175
CTAGAAAA	-0.0127
GCGCGGCA	0.483
ATTCTACA	0.221
CCGCCGAG	0.083
ACGGCTGA	0.147
GCCGCCCC	0.378
GAAACCTA	-0.22
AAACATTT	0.0291
GGCGCGAA	0.37
TCCGGCGA	0.1
GGCGGCGA	0.276
CCAAGGCA	0.173
ATGCGGCG	0.485
ACTTTTGG	-0.0182
CGGCCGTA	0.37
GAGTACGA	0.0292
CCGTGGGA	0.047

Sequence	PBM E-score
CGGCTCAA	0.351
CGCGGAAC	0.383
GTGCATAA	0.183
ACCTACAT	-0.177
CTGGCACA	-0.187
CCGGCAGC	-0.063
CCTAACAC	0.067
ACCGTTCC	0.15
CGGCGGAA	0.328
TGCACAAA	0.0921
GTGGCATA	0.0347
AATCGTAC	0.12
AGGTGGCG	-0.0008
TATAGCGA	-0.151
CGAGGCGC	0.456
GAGAGCCC	-0.302
AACGGCAT	0.451
ACTTTGTC	0.0794
ACGGTGCA	-0.00717
AGACGCCC	0.0951
GTAGGTCA	-0.249
CGCCGCGC	0.487
GTATACCA	0.0622
AAGCGGCG	0.458
AGGCGTTA	0.236

Sequence	PBM E-score
CTCGGCAC	0.3
AGCCGAGG	0.142
AAGAGCGA	-0.231
TGCACCAA	-0.0793
CTATGCCC	-0.0982
CAGGGCAG	-0.114
GGGCGGAA	-0.0696
ACGTGCCC	0.18
AGCGGCGA	0.386
ATTGCGCC	0.308
ACACACGA	0.135
AATGTGCG	0.18
CTTGATGA	0.1
GGGTTCCA	-0.286
CAACCAGA	0.0587
GCGGCTAC	0.305
GGAGGCAC	0.148
GATATATA	0.314
AAAATGCC	0.352
GCCGCCCA	0.111
AAGCTGGG	-0.164
ACATGTAT	0.0569
ACTCACAA	-0.0902
AGACTTTC	-0.256
CATCGCCC	-0.0878

Sequence	PBM E-score
TAATTTCA	0.242
CACGGCGG	0.417
AGCTGCTC	-0.127
CGCCGCAA	0.421
ATATATAT	0.303
GCTCAGAA	0.00512
AAACGGCG	0.481
CCATGCCG	0.336
ATTACTTC	-0.0579
ACGGGGCT	-0.161
ACGGCTGG	0.139
GGGGCAAC	-0.107
CAACGGCA	0.402
GGCAAAAA	0.388
TATAGAGA	0.0248
CAACGGAA	0.123
CGCTGAAG	-0.108
CTCGAAAC	0.113
GCCTCGTA	0.346
GAAGCATA	-0.00057
ATGGTTGC	-0.177
CAAACTTG	-0.0331
AGCGGCAA	0.321
CCCTCTTC	-0.308
GGAGCCAC	-0.246

Sequence	PBM E-score
AAGCCGGA	0.0672
AACACTTA	0.0357
CTTTTTGC	0.0819
CGAGTCGA	-0.00477
GCCGTCTA	0.429
AACACGGC	0.449
ACCATCAA	-0.149
CAGCGGCC	-0.111
GCCGTGTA	0.473
CACGCCTC	0.205
TCACGGCA	0.401
ATCTCACG	0.015
CCCGCAAC	0.097
ACATACGG	0.261
TCATGGCA	-0.00249
ACAGATAA	-0.0189
CATAGACA	0.0911
AGGGCTAG	-0.207
ATCCTAGC	-0.102
CCCCGCAC	-0.00823
CCAAGGCG	0.341
GCACGGGC	0.19
CTAGAGAA	0.23
ATACCGTA	0.133
TCACCGCA	-0.0824

Sequence	PBM E-score
ACCGTAGC	-0.138
AGGTGAGA	-0.0297
AGACACGA	-0.124
GATCCTAC	-0.1
TCACGGAA	0.173
ATGCCGTC	0.406
ATGGCGAA	0.139
CGCGCCCA	0.213
ACGCCGAC	0.204
GAGGCGAC	0.155
AACCCACT	0.00826
GCGTTGAA	0.138
CGGCCTTA	0.293
CCGAAATA	0.0974
CGCGCTGC	0.122
AATAGAGG	-0.00072
AGGTACCC	-0.414
ATACCTGG	-0.284
ACCGCCTC	-0.0359
AGACAACG	0.0214
AACGCACG	0.36
AGCGCAGC	-0.112
AACGGCTC	0.407
TACGGCGA	0.473
ATCGCGCA	-0.0273

Sequence	PBM E-score
TGAGCGAA	0.0336
CAACGGGG	-0.104
ACGTATGA	0.15
TAACGCCA	0.133
GTCGACAA	-0.192
AGGACCAT	-0.113
AGGGCATA	0.128
GACCGTAC	-0.0763
CATGTAGG	-0.00116
AAATAAGG	0.0174
CCGCACCG	0.288
TGCCTCAA	-0.019
CCGCGTGA	0.313
CGGCACGC	0.437
ATGAAGAC	0.0861
AAAGGCAA	0.263
GTTATAAA	0.0721
TAGTGCAA	0.0577
GGAAAAAA	0.149
AGGCGGCA	0.369
CAGCACTA	-0.0254
ACCGCTTA	-0.238
CGCCGTGA	0.376
CACCGCAA	0.0442
GTCGCAAA	0.155

Sequence	PBM E-score
GACGCCGC	0.453
AGACAAAG	0.00552
CGCGTCCG	-0.0671
CGAAAGGA	-0.102
GAGTAGAC	0.0184
AAAGGGAC	-0.055
AGTTGAGA	-0.0601
CGGCCGTC	0.16
AATATCGT	0.141
AACGCTCC	-0.122
GCTTTGTA	0.135
AAGGCGCA	0.316
AGAACGCA	-0.00423
CCCGTTTA	0.185
GAGACGTA	-0.074
CCCCAGTC	-0.324
AGCTTACA	0.0627
AGAACCTA	-0.109
CGCGCGGA	0.256
GCGCCACA	0.334
CAGCGCCC	0.188
GATGCCGA	0.29
AGTGGCAA	0.162
AACAACCA	0.0647
AAAGAAAT	0.128

Sequence	PBM E-score
CCTAACAG	0.121
ACGTACGC	-0.023
CGGCAGCC	0.216
CAGAGTCG	-0.204
ACGGCCGA	0.191
CGGCAAGC	0.124
CTGTGCCC	0.242
AACGCCTT	0.328
GCCATACC	-0.0417
CCGAGCCA	-0.0385
CATCTCAG	-0.0765
ACAGGGGT	-0.338
AGCAGCGC	0.0916
CGGGCACA	-0.106
AACTTGGA	0.0205
AGCGCCCT	0.319
CGATTCCG	-0.0394
GGGCAGAA	0.0536
ACGCGGAT	0.236
CCGGCACC	0.254
ATCCGTAC	0.28
GGGGGCAC	-0.266
ACCGCCGT	0.449
CACCGTAA	0.00961
GAAATTTC	-0.153

Sequence	PBM E-score
AGGCACTC	0.139
GTGCCGCA	0.483
TCAAAGAA	-0.0561
CAATTAGG	0.104
ATGGATTA	-0.0582
GGCGCGTA	0.186
CACGCGGC	0.459
ATGACTGA	-0.164
ACCGCGAT	0.0376
ACGTACGG	0.292
GAGCCGTA	0.468
CAGCGATG	-0.0761
ATCGGCAT	0.238
AACTGTCA	-0.0285
GTGCCAAA	0.119
CAATGCCC	0.136
CGAGGCTC	0.131
ATGCCTCA	0.279
AGAGCTAT	-0.179
GCACGGAC	0.28
GTGGCGTA	0.0488
CATAGTCA	-0.195
AGCCGCAT	0.452
GCCCCTAA	-0.229
CAGCAATG	-0.194

Sequence	PBM E-score
GCGGCTAA	0.304
CACGGCTG	0.363
AGGGTCGC	0.0437
GAAACGGA	0.132
AGTCTGTA	-0.18
GGAAGGAA	-0.0797
AGCCTTTC	-0.0105
AGTACTTG	0.142
GCAGGCAC	0.0604
GGGCGGTA	-0.128
AGGCCGTG	0.307
CATTCGAC	-0.0891
ACTGGCAG	0.0412
CCAACGGC	0.316
CAGTCTCC	-0.209
CGCCGCCA	0.154
CAGTACGC	-0.111
ATCACGGC	0.351
AATCGCTC	-0.292
CGCCGAAC	0.347
ATACCGCC	0.1
GCGTGCCA	0.206
AAATGCCC	-0.108
AGAGCCGA	0.225
AGGGCAAA	0.0608

Sequence	PBM E-score
AGCCTATG	-0.0976
AACGCGCC	0.361
ACGTGCAG	0.105
TCCGGCAA	-0.00549
ACGTAGTA	0.103
CACGTGGC	0.213
CACGAGGC	0.415
CGTACGGA	0.302
ACAAAAGT	0.0775
CCAAGGCC	0.171
GGCACAAA	0.374
ACTTCTGC	0.0768
AAAGCCGG	0.135
CGCGGTAG	0.0224
AATCGCCT	0.302
CTCTGGCA	-0.203
GCCTCGAC	0.0115
ATCGGCCG	0.15
CAAGACCA	-0.15
ACATGCCG	0.369
AGTCGCGC	0.0334
ACATGGCT	-0.137
ACCAGATG	-0.146
GCACGTGC	0.352
GGCGCTGA	0.327

Sequence	PBM E-score
ACGGCTCC	0.449
CGATAAGA	0.0597
CCGCCTTA	0.201
CCGCCACG	0.0257
GCGGCGGA	0.358
AGGCAGAG	-0.00743
ACTCTCCC	-0.159
CCGCGCCC	0.279
ATATCGCC	0.322
AGGTGGCC	-0.294
GCCGGCAC	0.273
ACAGCCGT	0.354
AGGCTTGC	-0.31
CGGCTTAA	0.318
ACGCCGAT	0.23
AAAGGTAC	-0.00049
GGCGTTTA	0.337
GATCGCAA	0.0331
CCCTGTCG	0.0867
